High-throughput results from PubChem.
This is one part of a sample in which hits are shown more often than they occur.
nsP2pro primary: Primary qHTS for inhibitors of NSP2Pro chikungunya virus (CHIKV). Polyprotein P1234 (Chikungunya virus (strain S27-African prototype)), Q8JUX6. FRET peptide cleavage, nsP2pro, fluorescence 1 h. Potency, µM (doses to about 24.9 µM), for inactives: at the top dose activity change, negative = inhibition, hits mostly inhibitors. actives 1.1% (n = 31,000); calls by dose curve; note: nearly all actives have a fitted effect of over 60% in size
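FRET cleavage of 2.5 uM peptide 2 by 150 nM CHIKV protease domain at pH 8.0 (Tris, Tween 20). Compounds at 7 concentrations (up to 25 uM) preincubated 15 min. Fluorescence read after 1 h at room temperature.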
* hit, by the source's call; ! = repeats disagree; [ ] = remark or other dose. % is set by controls: 0 for no effect and ±100 for the full control effect; potency is the fitted concentration of half-maximal effect.

CCOC(=O)[C@H](C)C[C@@H](Cc1ccc(-c2ccccc2)cc1)NC(=O)CCC(=O)O was read as nsP2pro primary -11%.
For Cc1nn(C)c2c1C(c1ccccc1F)=NCC(=O)N2C the results were nsP2pro primary -3%.
Screening CCCCc1nc2cc(/C=C/C(=O)NO)ccc2n1CCN(CC)CC returned nsP2pro primary 43%.
NC(N)=NC(=O)c1cnn(-c2cccc3ncccc23)c1C1CC1 was read as nsP2pro primary -3%.
Screening CCCOc1ccccc1C(=O)Nc1nc2c(s1)CCCC2 returned nsP2pro primary 13µM*.
Screening CNC[C@H](O)c1cccc(O)c1 returned nsP2pro primary 2%.
Screening CN(CC(=O)Nc1ccc(N2CCOCC2)cc1)Cc1ccccc1O returned nsP2pro primary -1%.
COC(=O)c1ccc([C@H]2c3[nH]c4ccccc4c3C[C@@H](C(=O)OC)N2C(=O)CCl)cc1 was read as nsP2pro primary -5%.
`Cc1ccsc1CN1CCc2nc(N3CCN(c4ccccc4F)CC3)ncc2C1` gave nsP2pro primary -20%.
For O=C(O)CCc1cc(C(=O)c2ccc(OC3CCCC3)cc2O)ccc1OCc1ccc2c(=O)[nH]oc2c1 the results were nsP2pro primary 32%.
O=C(O)/C=C/CCCCCCCO was read as nsP2pro primary -3%.
`Cc1ccsc1-c1[nH]nc2ncc(-c3ccnn3C)nc12` gave nsP2pro primary -2%[39.2 µM].
N#Cc1nc(-c2cccc3ccccc23)oc1NC1CNC1 was read as nsP2pro primary inactive.
`O=C1NCCCCCCN[C@H]2C[C@H](c3nc(-c4cnccn4)no3)C[C@@H]12` gave nsP2pro primary 2%.
Oc1ccc(CNc2ccc3ccccc3n2)c2cccnc12 was read as nsP2pro primary inactive.
Screening O=C(N[C@H]1C[C@@H](CO)N(CC2CCCCC2)C1)c1cccnc1 returned nsP2pro primary -20%.
For CCCCC1CCC(C(=O)Nc2ccc(S(=O)(=O)Nc3cc(C)on3)cc2)CC1 (stereo not drawn) the results were nsP2pro primary inactive.
Screening Cc1nn(-c2ccc(C(F)(F)F)cc2)c(C)c1[C@@H]1C=C[C@@H](NCc2ccc(N(C)C)cc2)C1 returned nsP2pro primary 6%.
`CCCNc1ccc2ncc(-c3ccc4[nH]ncc4c3)n2n1` gave nsP2pro primary 421%.
`CC(C)c1noc([C@@H]2C[C@@H](O)CN2Cc2cc3ccccc3o2)n1` gave nsP2pro primary -3%[39.2 µM].
`CC1=CC2OC3[C@H](O)C[C@@](C)([C@]34CO4)[C@@]2(CO)[C@H](O)C1=O` (stereo partly drawn) gave nsP2pro primary 0.31µM*.
`CCOc1ccc(C(c2c(O)cc(C)n(CCOC)c2=O)N2CCN(c3ccccc3F)CC2)cc1` (stereo not drawn) gave nsP2pro primary 13µM*.
`CC1(C)CC=C(C#Cc2ccccc2)c2cc(/C=C/c3ccc(C(=O)O)cc3)ccc21` gave nsP2pro primary 66%.
`Cc1ccc(OCCC2CCN(C(=O)c3cc(CN4CCOCC4)on3)C2)cc1` (stereo not drawn) gave nsP2pro primary 2%.
For CC1(C)O[C@H]2CC(=O)OC[C@]23[C@H]2CC[C@@]4(C)[C@H](c5ccoc5)OC(=O)[C@H]5O[C@]54[C@]2(C)C(=O)C[C@@H]13 the results were nsP2pro primary -13%.
`CC1(C)CCC(C)(C)c2cc(Cn3cccn3)c(/C=C/c3ccc(C(=O)O)cc3)cc21` gave nsP2pro primary 18%.
For O=C(/C=C/c1ccc(O)c(O)c1)O[C@H]1[C@@H]2C=CO[C@@H](O[C@@H]3O[C@H](CO)[C@@H](O)[C@H](O)[C@H]3O)[C@@H]2[C@@]2(CO)O[C@@H]12 the results were nsP2pro primary -7%[10 µM].
`CN1CCN(c2ccc(NC(=O)CN(C)Cc3c(O)ccc4ccccc34)cc2)CC1` gave nsP2pro primary 13µM*.
`CN(C)CCc1c[nH]c2ccc(CS(=O)(=O)N3CCCC3)cc12` gave nsP2pro primary -12%.
Oc1ccc(NCCN2CCCC2)cc1 was read as nsP2pro primary 4%[39.2 µM].
O=C(Cc1nnc(-c2cc3ccccc3[nH]2)s1)Nc1cc(C(F)(F)F)ccc1Cl was read as nsP2pro primary -5%.
Screening COc1ccc(N2CCN(C(=O)c3cc4ccc5cccnc5c4[nH]3)CC2)cc1 returned nsP2pro primary -9%.
Screening O=c1cc(-c2ccncc2)oc2c(-c3cccc(CO)c3)nccc12 returned nsP2pro primary 14µM*.
COc1ccc(-c2ccc(Nc3nc(-c4ccncc4)nc4ccccc34)cc2F)cc1F was read as nsP2pro primary 2%.
